From PubChem BioAssay AID651636 (Sanford-Burnham Center for Chemical Genomics, 2012)
About 3,000 (0.83%) of roughly 360,000 compounds were called active. What follows is part of a selection rich in actives, with near analogues and random picks from the rest. Values without a mark were called inactive. Rule as the data show it: active = inhibition above about 38%; inactive = the rest.

Molecular target: G-protein coupled receptor 183 (Homo sapiens) (UniProt P32249)
Test: EBI2 receptor antagonists, beta-arrestin recruitment, primary screen, cell-based, luminescence, 7a,25-OHC stimulation, uHTS (AID 651636);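 also: enzyme fragment complementation signal reports receptor beta-arrestin coupling in cells; 0% = agonist plus DMSO wells and 100% = wells without agonist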
Settings: 7a,25-OHC stimulated, at 5 µM, active compounds read high

Sequence of G-protein coupled receptor 183 (Homo sapiens) (P32249 whole entry, looked up, the tested form may be a part): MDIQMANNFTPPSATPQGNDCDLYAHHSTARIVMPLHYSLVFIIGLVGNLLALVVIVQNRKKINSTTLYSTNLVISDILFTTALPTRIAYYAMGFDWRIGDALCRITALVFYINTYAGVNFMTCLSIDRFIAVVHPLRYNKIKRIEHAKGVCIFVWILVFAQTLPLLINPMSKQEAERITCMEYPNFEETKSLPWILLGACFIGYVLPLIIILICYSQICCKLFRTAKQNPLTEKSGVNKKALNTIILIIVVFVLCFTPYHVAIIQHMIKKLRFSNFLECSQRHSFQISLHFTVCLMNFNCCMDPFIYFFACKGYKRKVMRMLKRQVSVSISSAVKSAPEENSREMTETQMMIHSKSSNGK

Row | Structure (SMILES) | inhibition
1 | CSCCC(C(=O)NC1=NCCS1)N1C(=O)c2ccccc2C1=O (centres undefined) | 1.85%
2 | COc1ccc(N(C(=O)c2snc(C(N)=O)c2N)C(C(=O)NC2CCCC2)c2ccc(C)o2)c(OC)c1 (centres undefined) | 34.7%
3 | Cc1cnc(CN(C)C(=O)CC2C(=O)NCCN2Cc2cccc(F)c2F)[nH]1 (centres undefined) | -7.04%
4 | COc1ccc(NC(=O)CSc2ncnc3[nH]ncc23)cc1 | -1.87%
5 | N#CC(=C1CCCC1)c1nc(-c2ccc(Cl)cc2)cs1 | 54.1% (active)
6 | COC(=O)[C@]12CCCCC=C1N(Cc1ccco1)C(=O)[C@H](CC(=O)NCC1CCCCC1)C2 | -6.57%
7 | O=C(NC(CC(=O)N1CCN(c2ccccc2)CC1)c1ccccc1)c1ccccc1Cl (centres undefined) | 11.4%
8 | COC(=O)CC(=O)N1CCN(c2ccc(Cl)c(Cl)c2)CC1 | -5.75%
9 | CCS(=O)(=O)N1CCN(C(=O)c2cccs2)CC1 | -10.3%
10 | Cn1c(SCC(=O)OC2CCCCC2)nnc1-c1ccc(S(=O)(=O)N2CCCC2)cc1 | 0.352%
11 | O=C(C[C@H]1CC[C@@H](NC(=O)c2ccncc2)[C@@H](CO)O1)NCC1CC1 | -1.01%
12 | COc1ccc(OC)c(C(=O)c2coc3ccc(OC)cc23)c1 | 5.5%
13 | COc1ccccc1N1CCN(C(=O)Cn2nnc(-c3cccs3)n2)CC1 | -14.3%
14 | O=C(CC1SC(N2CCCC2)=NC1=O)Nc1ccc(C(=O)NCCc2ccc(F)cc2)cc1 (centres undefined) | -2.4%
15 | Cc1ccc2oc(=O)c3cnn(CC(=O)N(Cc4ccco4)C4CCCCC4)c3c2c1 | 86.2% (active)
16 | Cn1c(CC2Sc3ccccc3NC2=O)nnc1SCC(=O)c1ccc(Cl)cc1 (centres undefined) | 3.76%
17 | CCOC(=O)/C(=N\Nc1ccccc1Cl)N(C)C1CCS(=O)(=O)C1 (centres undefined) | 1.11%
18 | O=S(=O)(Nc1cccc(-n2cnnn2)c1)c1cnc(Cl)c(Cl)c1 | -8.42%
19 | Cc1cc(C)cc(NC(=O)NC2CCN(CC(=O)Nc3cccc(Cl)c3C)CC2)c1 | 18.1%
20 | O=C(Cc1ccccc1)N1CCN(S(=O)(=O)c2ccc([N+](=O)[O-])cc2)CC1 | -5.46%

Row | Structure (SMILES) | inhibition
21 | CN(C)S(=O)(=O)c1cccc(NC(=O)COc2ccc3ccccc3c2)c1 | 8.2%
22 | O=C(NCc1ccc(F)cc1)c1cc(C2CCCCN2C(=O)C2CCCCC2)on1 (centres undefined) | 13.6%
23 | Cc1ccc(C)c(C(=O)N2CCC(n3nccc3NC(=O)C3CC3)CC2)c1 | 5.07%
24 | CC(=O)c1ccc(OCC(=O)N(C)C2CCS(=O)(=O)C2)cc1 (centres undefined) | -3.69%
25 | Cc1ccccc1C(CC(=O)c1cccs1)C(C#N)C#N (centres undefined) | -15.3%
26 | CCCC(c1nnnn1C(C)(C)C)N1CCN(Cc2ccccc2)CC1 (centres undefined) | 12.5%
27 | Cc1ccc(C(=O)NCC(=O)OCC(=O)NC2CCCCCCC2)cc1 | -2.06%
28 | CC(=O)NC(Cc1ccccc1)C(=O)NC1CCN(c2ncccc2[N+](=O)[O-])CC1 (centres undefined) | 5.83%
29 | O=C(Nc1ccc2c(c1)CCC2)c1ccc(Br)s1 | -9.47%
30 | CCc1nc2ccc(C(=O)Nc3cc(-c4ccccc4)ccc3OC)cn2c1N(CC)CC(=O)N(C)C | 17%
31 | O=C(/C=C/c1cccc([N+](=O)[O-])c1)N1CCN(Cc2ccccc2)CC1 | 53.3% (active)
32 | CC(Sc1nncn1C)C(=O)Nc1ccccc1-c1ccccc1 (centres undefined) | -4.03%
33 | CC(=O)c1c(C)[nH]c(C(=O)OCC(=O)Nc2c(C)n(C)n(-c3ccccc3)c2=O)c1C | 8.82%
34 | CC1=C/C(=N\OS(=O)(=O)c2ccccc2)C=CC1=O | -17.6%
35 | COc1ccccc1N1CCN(C(=O)C2Cc3ccccc3CN2C(=O)c2ccco2)CC1 (centres undefined) | 7.65%
36 | COc1ccc(-c2nc3c(s2)CCc2onc(-c4ccc(OC)cc4)c2-3)cc1 | -3.33%
37 | Cc1cccn2c(=O)nc(SCC(=O)NCc3ccccc3Cl)nc12 | -6.29%
38 | COc1ccc(Br)cc1CN(C)C(=O)C1CC(=O)N(C2CCCC2)C1 (centres undefined) | 7.14%
39 | Cc1cccc(Oc2c([N+](=O)[O-])c(=O)n(C)c3ccccc23)c1 | -38.4%
40 | O=C(Nc1ccc2c(c1)OCO2)C1CC(c2c(F)cccc2Cl)=NO1 (centres undefined) | 0.962%

Row | Structure (SMILES) | inhibition
41 | COc1ccc([C@H]2CC(=O)C=C(c3ccc(C)cc3)C2)cc1 | 81.1% (active)
42 | CCOC(=O)C1CCN(C(=O)COc2cc(C)c(Br)c(C)c2)CC1 | 74.6% (active)
43 | Cc1cc(Cl)c2oc(C(=O)N3CCC(O)(c4ccccc4)CC3)c(C)c2c1 | 73.4% (active)
44 | CCOc1ccc(C(C)=O)cc1COC(=O)c1cnc(Cl)c(Cl)c1 | 43.3% (active)
45 | FC(F)(F)Oc1ccccc1C(c1nnnn1C1CCCCC1)N1CCN(C/C=C/c2ccccc2)CC1 (centres undefined) | 70.3% (active)
46 | CCCCn1nnnc1C(c1cc2ccccc2o1)N(C)Cc1ccc(Cl)c(Cl)c1 (centres undefined) | 15.8%
47 | CSCCC(NC(=O)COc1ccccc1)C(=O)N1CCN(c2cccc(C(F)(F)F)c2)CC1 (centres undefined) | 26.3%
48 | O=c1oc2ccccc2cc1-c1cn(-c2ccccc2)c(=S)[nH]1 | -9.67%
49 | Cc1cc(Cl)c2oc(C(=O)N(C)C(C)c3ccccn3)c(C)c2c1 (centres undefined) | 4.48%
50 | CN1CCCN(S(=O)(=O)c2ccc3c(c2)OCCO3)CC1 | -1.61%
51 | Cn1cc[n+](C)c1COc1ccc(C=O)cc1 | -3.22%
52 | CSc1ccc(Cl)c(C(=O)OCC(=O)N2CCNC2=O)c1 | 5.05%
53 | CC(C)C[C@@H]1COc2cc(N3CCC[C@@H]3CO)ccc2S(=O)(=O)N1 | -0.978%
54 | Cc1nc(NC(=O)C2CCCCC2)sc1C | -5.16%
55 | O=C(COc1ccc(Cl)cc1)N1CCN(S(=O)(=O)c2ccc(Cl)cc2)CC1 | 89.2% (active)
56 | N#C/C(=C\c1ccccc1)c1n[nH]c(Cn2cncn2)n1 | -5.28%
57 | CCNC(=O)NC(=O)C(C)OC(=O)c1cc(S(=O)(=O)N2CCCCCC2)ccc1OC (centres undefined) | -0.223%
58 | COc1ccc(C(=O)CC(=O)c2ccc(C)cc2)c(O)c1 | -3.66%
59 | Cc1ccc(SCC(=O)N2CCN(c3ccc(F)cc3)CC2)cc1 | 62.9% (active)
